Holding throughout (design): scale not given: direction of the effect not stated beside the values
The target in assay [1] is Protein translocase subunit SecA (Escherichia coli (strain K12)) (UniProt P10408). In words: Assay to Identify E. coli SecA ATPase Inhibitors. Conditions: 30 µM. The format is functional.
Assay [2] has as its target T1, Ubiquitin-activating enzyme e1, putative (Leishmania donovani (strain BPK282A1)) (UniProt E9BSI1).
T1 sequence (whole entry): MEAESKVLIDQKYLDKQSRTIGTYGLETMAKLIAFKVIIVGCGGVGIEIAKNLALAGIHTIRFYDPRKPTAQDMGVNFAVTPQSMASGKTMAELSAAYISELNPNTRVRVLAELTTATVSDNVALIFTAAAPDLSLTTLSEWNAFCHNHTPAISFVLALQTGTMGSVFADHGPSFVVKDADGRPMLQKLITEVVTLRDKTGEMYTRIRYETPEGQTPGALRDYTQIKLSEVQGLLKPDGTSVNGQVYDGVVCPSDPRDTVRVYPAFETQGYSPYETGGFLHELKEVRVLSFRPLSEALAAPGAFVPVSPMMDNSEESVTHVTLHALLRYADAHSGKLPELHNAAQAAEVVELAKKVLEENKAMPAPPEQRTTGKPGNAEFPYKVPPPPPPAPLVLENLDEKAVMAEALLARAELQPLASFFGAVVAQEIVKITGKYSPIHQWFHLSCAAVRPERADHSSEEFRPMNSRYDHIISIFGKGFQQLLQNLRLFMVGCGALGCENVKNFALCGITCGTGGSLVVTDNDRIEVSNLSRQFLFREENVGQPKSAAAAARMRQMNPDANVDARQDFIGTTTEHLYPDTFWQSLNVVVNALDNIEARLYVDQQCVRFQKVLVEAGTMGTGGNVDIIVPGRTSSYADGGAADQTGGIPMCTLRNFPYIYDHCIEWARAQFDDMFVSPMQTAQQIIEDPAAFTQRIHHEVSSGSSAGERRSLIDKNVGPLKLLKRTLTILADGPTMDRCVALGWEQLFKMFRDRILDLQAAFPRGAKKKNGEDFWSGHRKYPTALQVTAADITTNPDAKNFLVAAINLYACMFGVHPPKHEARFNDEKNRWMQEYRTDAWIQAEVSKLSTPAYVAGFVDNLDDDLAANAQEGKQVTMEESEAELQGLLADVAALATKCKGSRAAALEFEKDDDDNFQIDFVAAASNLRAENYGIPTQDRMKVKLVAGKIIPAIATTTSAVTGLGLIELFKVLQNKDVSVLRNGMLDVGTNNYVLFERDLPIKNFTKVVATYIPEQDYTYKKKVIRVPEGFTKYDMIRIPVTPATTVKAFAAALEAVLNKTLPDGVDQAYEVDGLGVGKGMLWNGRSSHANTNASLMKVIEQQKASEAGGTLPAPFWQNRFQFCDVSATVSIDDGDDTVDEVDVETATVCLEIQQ
In words: Leishmania donovani Ubiquitin Activating Enzyme (LdE1). In kind it is functional. The conditions noted are these: 30 µM.

Assay [3] has as its target AMP-activated protein kinase, AMPK (Homo sapiens) (UniProt P54646+O43741+P54619+Q9UGJ0+Q9Y478+Q13131+Q9UGI9). In words: AMP-dependent Kinase enzyme assay. An in vitro enzyme assay that detects ADP turnover that is directly proportional to AMPK activity. This uses naive AMPK that is activated during the assay with MK-8722. In kind it is functional. The conditions noted are these: 30 µM.

For assay [4], the target named is Sialic acid-binding Ig-like lectin 9 (Homo sapiens) (UniProt Q9Y336). In words: Hs-Siglec9 ALPHAscreen SOP 20170721. Conditions: 10 µM.
The subject of assay [5] is Trypanosoma cruzi. In words: Trypanosoma cruzi phosphomannomutase and mannose-1-phosphate guanylyltransferase assay. Conditions: 10 µM. In kind it is functional.
Assay [6] has as its target T2, Arginase-2, mitochondrial (Homo sapiens) (UniProt P78540).
T2 sequence (whole entry): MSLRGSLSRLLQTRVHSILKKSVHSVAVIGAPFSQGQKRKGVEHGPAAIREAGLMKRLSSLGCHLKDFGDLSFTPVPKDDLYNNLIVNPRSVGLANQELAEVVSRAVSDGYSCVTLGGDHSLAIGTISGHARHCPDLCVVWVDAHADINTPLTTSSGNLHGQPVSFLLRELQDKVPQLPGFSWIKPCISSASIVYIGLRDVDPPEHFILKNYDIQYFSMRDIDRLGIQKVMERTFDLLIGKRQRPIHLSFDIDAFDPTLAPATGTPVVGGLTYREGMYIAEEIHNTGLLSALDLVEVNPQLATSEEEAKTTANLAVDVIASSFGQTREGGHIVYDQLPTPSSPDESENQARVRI
In words: in vitro enzyme assay to detect the production of urea directly proportional to the activity of Arginase II. Note: in the data most compounds retested in dose-response had high values. In kind it is functional. Conditions: 33.3 µM.

For assay [7], the target named is T3, Proteasome subunit beta (Trypanosoma cruzi) (UniProt O96673).
T3 sequence (whole entry): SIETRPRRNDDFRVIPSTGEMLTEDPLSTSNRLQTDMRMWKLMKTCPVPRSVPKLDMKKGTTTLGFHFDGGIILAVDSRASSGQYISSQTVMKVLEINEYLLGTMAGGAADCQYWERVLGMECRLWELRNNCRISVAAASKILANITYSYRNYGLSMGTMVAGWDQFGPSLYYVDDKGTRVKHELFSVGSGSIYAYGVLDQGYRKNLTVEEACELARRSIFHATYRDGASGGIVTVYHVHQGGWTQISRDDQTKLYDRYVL
In words: Trypanosoma cruzi proteasome chymotrypsin-like activity (TcProtChymo) assay. Note: in the data most compounds retested in dose-response had high values. In kind it is functional. The conditions noted are these: 9.37 µM.

Assay [8] is filed under the species Homo sapiens. In words: To identify inhibition of the IFN signalling (Jak-Stat) pathway via expression of an eGFP reporter gene under the control of an IFN-stimulated response element (ISRE) containing MxA promoter. In kind it is functional. Conditions: 30 µM. (In a reporter assay the amount or activity of a reporter protein is the signal.)
Assay [9] concerns the target T4, Tyrosyl-tRNA synthetase, putative (Trypanosoma cruzi (strain CL Brener)) (UniProt Q4DSP6).
T4 sequence (whole entry): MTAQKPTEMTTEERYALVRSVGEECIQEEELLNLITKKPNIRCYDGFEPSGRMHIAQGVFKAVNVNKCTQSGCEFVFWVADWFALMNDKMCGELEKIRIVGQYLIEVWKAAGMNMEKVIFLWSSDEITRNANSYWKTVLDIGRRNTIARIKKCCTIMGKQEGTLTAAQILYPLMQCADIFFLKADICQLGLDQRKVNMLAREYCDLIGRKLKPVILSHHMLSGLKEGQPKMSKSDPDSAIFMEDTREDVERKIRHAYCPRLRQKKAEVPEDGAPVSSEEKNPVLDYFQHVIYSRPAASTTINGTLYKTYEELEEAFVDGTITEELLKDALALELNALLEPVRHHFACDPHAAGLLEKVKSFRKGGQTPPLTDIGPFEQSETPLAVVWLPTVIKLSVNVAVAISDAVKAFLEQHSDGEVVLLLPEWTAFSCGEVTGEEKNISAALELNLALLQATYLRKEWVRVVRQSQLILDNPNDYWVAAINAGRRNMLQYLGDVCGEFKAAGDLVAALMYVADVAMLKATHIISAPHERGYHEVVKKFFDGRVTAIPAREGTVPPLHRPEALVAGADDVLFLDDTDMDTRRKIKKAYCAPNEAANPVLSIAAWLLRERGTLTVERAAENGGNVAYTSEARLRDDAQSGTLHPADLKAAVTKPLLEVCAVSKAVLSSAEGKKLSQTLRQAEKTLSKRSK
In words: Trypanosoma cruzi tyrosyl tRNA synthetase (TcYRS) _High Tyrosine SOP. Note: in the data most compounds retested in dose-response had high values. The format is functional. Conditions: 30 µM.

Assay [10] deals with T4, Tyrosyl-tRNA synthetase, putative (Trypanosoma cruzi (strain CL Brener)). In words: Trypanosoma cruzi tyrosyl tRNA synthetase (TcYRS) SOP. The format is functional. The conditions noted are these: 30 µM.
Assay [11] concerns the target Chromo domain-containing protein 1 (Saccharomyces cerevisiae (strain ATCC 204508 / S288c) (Baker's yeast)) (UniProt P32657). In words: ScCHD-1 Enzyme Inhibition Assay. Note: in the data most compounds retested in dose-response had high values. In kind it is functional. The conditions noted are these: 30 µM.

The values that follow come from ChEMBL document CHEMBL3988442, “University of Dundee, Small-Polar-MMV Screening Library” (2021).

For some of these results: Results with a measured potency or affinity are listed apart.

Chain of Protein translocase subunit SecA (Escherichia coli (strain K12)) (P10408 whole entry): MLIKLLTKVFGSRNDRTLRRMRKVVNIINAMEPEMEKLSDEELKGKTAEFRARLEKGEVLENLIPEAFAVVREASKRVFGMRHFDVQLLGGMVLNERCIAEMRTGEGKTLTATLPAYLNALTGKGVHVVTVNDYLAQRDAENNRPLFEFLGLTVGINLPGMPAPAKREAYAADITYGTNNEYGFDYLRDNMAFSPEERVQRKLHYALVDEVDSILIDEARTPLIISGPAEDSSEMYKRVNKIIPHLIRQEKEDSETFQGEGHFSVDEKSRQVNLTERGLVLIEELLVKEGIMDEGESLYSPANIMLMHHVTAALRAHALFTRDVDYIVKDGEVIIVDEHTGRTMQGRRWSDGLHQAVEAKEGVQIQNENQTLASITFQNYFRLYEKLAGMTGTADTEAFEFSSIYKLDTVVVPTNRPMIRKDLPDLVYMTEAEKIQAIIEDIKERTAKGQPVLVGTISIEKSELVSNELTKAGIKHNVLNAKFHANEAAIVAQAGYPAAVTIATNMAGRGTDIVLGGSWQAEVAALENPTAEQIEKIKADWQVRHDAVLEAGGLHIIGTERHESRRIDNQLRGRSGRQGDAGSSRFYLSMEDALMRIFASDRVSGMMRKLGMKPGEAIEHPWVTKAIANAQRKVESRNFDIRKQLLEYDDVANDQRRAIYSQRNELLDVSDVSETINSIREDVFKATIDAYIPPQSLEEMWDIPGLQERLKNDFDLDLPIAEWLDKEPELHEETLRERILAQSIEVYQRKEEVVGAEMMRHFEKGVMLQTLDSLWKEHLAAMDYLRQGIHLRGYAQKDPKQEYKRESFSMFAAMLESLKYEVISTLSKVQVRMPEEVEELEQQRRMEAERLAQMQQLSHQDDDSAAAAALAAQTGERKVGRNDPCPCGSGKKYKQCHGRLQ
Chain of Sialic acid-binding Ig-like lectin 9 (Homo sapiens) (Q9Y336 whole entry): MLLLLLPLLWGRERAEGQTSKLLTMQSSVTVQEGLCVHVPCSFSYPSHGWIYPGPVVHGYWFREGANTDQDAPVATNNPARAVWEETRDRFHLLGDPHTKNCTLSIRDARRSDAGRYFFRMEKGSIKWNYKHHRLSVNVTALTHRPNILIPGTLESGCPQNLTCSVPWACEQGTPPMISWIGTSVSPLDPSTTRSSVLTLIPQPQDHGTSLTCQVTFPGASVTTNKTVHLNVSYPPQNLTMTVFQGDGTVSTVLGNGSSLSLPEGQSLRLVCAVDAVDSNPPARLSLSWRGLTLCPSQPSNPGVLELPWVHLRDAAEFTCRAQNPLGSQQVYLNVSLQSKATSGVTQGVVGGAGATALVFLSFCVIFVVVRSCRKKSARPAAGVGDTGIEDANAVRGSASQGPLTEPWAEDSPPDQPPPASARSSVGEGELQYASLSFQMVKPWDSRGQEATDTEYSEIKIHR
Chain of Chromo domain-containing protein 1 (Saccharomyces cerevisiae (strain ATCC 204508 / S288c) (Baker's yeast)) (P32657 whole entry, the tested form may be a part): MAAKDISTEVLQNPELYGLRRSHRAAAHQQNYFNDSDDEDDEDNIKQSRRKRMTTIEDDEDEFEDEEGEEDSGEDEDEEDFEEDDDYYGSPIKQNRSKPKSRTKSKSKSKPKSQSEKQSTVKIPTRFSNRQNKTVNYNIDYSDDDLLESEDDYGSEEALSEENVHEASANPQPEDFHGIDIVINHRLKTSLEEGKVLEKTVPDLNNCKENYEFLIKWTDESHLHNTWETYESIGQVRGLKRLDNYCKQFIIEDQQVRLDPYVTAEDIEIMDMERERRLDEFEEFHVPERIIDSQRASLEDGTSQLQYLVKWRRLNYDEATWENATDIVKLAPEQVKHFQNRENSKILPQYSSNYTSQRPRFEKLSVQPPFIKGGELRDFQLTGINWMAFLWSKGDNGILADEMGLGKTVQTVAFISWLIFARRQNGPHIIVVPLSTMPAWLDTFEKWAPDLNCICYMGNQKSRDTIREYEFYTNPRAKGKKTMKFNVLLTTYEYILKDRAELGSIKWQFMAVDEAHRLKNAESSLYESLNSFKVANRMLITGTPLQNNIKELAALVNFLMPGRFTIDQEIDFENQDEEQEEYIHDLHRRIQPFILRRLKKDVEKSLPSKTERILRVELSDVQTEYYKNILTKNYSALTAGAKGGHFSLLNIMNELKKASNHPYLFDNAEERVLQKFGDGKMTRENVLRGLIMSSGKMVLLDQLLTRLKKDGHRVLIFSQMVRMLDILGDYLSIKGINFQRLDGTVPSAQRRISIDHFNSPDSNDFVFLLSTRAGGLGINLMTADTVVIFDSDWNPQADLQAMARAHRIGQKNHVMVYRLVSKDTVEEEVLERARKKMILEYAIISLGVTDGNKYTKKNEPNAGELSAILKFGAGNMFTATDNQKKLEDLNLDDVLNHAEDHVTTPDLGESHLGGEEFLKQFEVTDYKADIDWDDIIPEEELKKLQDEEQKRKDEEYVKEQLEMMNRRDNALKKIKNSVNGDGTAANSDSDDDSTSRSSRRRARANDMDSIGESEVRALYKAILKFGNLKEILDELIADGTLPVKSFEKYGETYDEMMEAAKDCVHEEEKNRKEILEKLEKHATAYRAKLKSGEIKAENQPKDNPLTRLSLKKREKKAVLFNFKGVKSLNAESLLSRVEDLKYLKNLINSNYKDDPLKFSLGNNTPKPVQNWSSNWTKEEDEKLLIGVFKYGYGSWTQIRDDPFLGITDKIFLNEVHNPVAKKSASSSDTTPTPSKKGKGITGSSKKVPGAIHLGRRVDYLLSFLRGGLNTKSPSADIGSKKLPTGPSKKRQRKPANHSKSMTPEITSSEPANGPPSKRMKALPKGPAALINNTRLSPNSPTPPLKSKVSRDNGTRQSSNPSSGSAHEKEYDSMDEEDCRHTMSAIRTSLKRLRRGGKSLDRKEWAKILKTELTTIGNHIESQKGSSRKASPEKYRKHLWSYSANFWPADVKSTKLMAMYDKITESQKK

Regarding `Cc1cc(C(=O)NC2CCCN(c3ccccc3)C2=O)on1` (stereo unspecified), the Percent Effect in assay [1] is -6.07%; in assay [2], 5.33%; in [3], -2.45%; in [4] it was -2.4%; in [5] it was -0.0974%; in assay [6], -1.56%. In addition, the Percent Effect in assay [7] is 8.37%; in assay [8] it was 5.07%; in [9] it was 1.64%; in [10], 13.6%; in assay [11], -2.89%.

With `O=C(N1CCOCC1)[C@@]12CCO[C@@H]1CCN(Cc1ccccc1F)C2`, the Percent Effect is -0.952% in [1]; -4% in assay [2]; -2.07% in [3]; 6.8% in [4]; -6.88% in [5]; 29.8% in assay [6]. For the same compound, the Percent Effect in [7] was 12.2%; in assay [8] it was 0.338%; in assay [9], 1.06%; in assay [10], -2.56%; in [11] it was -3.56%.

Turning to `CCc1ccc(C(=O)NC2CCN(c3cnn(C)c3)C2=O)o1` (stereo unspecified), the Percent Effect in assay [1] is -6.02%; in assay [2], 2.7%; in [3] it was -5.86%; in assay [4], 6.69%; in assay [5], 8.11%; in [6], -0.744%. Besides, the Percent Effect in [7] is 8.84%; in [8], -0.708%; in assay [9], 3.23%; in assay [10], 11.1%; in assay [11], -7.33%.

Take `CCN1CCN(Cc2coc(-c3cccc(F)c3)n2)CC1`: the Percent Effect in assay [1] is -2.72%; in assay [2], 18.2%; in assay [3] it was -12.3%; in assay [4] it was -3.56%; in assay [5] it was 5.06%; in assay [6], -0.356%. Moreover, the Percent Effect is 16.6% in assay [7]; -3.8% in assay [8]; 9.71% in assay [9]; 12.2% in [10]; -12% in assay [11].

Turning to `CCOc1ccnc(N2CCN(C(=O)c3cccc(C#N)c3)CC2)n1`, the Percent Effect in assay [1] is -7.73%; in assay [2] it was 13.2%; in assay [3], -3.41%; in assay [4], 8.57%; in assay [5], -1.77%; in assay [6], -2.88%. For the same compound, the Percent Effect turned out to be 3.47% in assay [7]; 8.64% in assay [8]; 2.46% in assay [9]; 11.1% in assay [10]; 2.13% in assay [11].

On to `Cc1cccc(NC(=O)N2CCCn3cnc(CN4CCCC4)c3C2)c1`, for which the Percent Effect is -3.65% in assay [1]; 8.11% in [2]; -3.2% in [3]; -1.77% in [4]; 3.91% in [5]; 0% in [6]. Besides, the Percent Effect in [7] is 12.4%; in assay [8], -6.55%; in assay [9], 16.8%; in assay [10], 11%; in [11], -4.14%.

In the case of `Cc1cc(N2CCCCCC2)n2nc(C)c(C)c2n1`, the Percent Effect in [1] is -1.9%; in [2], 4.17%; in assay [3], -3.08%; in [4], 0.107%; in assay [5], 12.2%; in assay [6], -0.883%. Further, the Percent Effect was 23.3% in [7]; 3.63% in assay [8]; 0% in [9]; 12.8% in assay [10]; -7.26% in assay [11].

In the case of `Cc1cc(CN(C)C(=O)C2CCS(=O)(=O)C2)no1` (stereo unspecified), the Percent Effect in [1] is 0.281%; in [2] it was 18.2%; in [3], -1.29%; in assay [4], -9.12%; in assay [5], 4.21%; in [6], 2.74%. The Percent Effect in [7] was 14%; in assay [8], 31.4%; in assay [9], 5.71%; in assay [10], 21.2%; in assay [11], -8.16%.

For the compound `Cc1nc(C)n(CC2CCCN2CCCOc2ccc(F)cc2)n1` (stereo unspecified), the Percent Effect was -4.9% in [1]; -15.2% in assay [2]; -12.2% in assay [3]; -1.58% in [4]; 7.84% in [5]; 0% in [6]. Besides, the Percent Effect is 8.93% in [7]; 7.36% in [8]; 8.37% in assay [9]; 13.9% in [10]; -6.25% in assay [11].

Take `CCc1ncncc1C(=O)N1CCN(Cc2c(C)noc2C)CC1`: the Percent Effect was -5.8% in [1]; 13.2% in [2]; -4.4% in [3]; 4.23% in assay [4]; 2.89% in assay [5]; 0.36% in [6]. The Percent Effect was 3.98% in [7]; -0.539% in assay [8]; 7.39% in [9]; 16.1% in assay [10]; -0.381% in assay [11].

As for `CS(=O)(=O)NCC(=O)NC1CCc2nccn2C1` (stereo unspecified), the Percent Effect is 0.138% in [1]; 5.33% in [2]; -3.96% in [3]; -2.36% in [4]; -7.69% in assay [5]; 1.56% in assay [6]. The Percent Effect was 12.7% in [7]; 2.1% in assay [8]; 4.92% in [9]; 8.64% in assay [10]; -13.2% in [11].
